Test results as given in PubChem BioAssay.
Inconclusive results are not listed. The source made the active and inactive calls.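 Rule for the calls, unless noted: active = viability loss from added drug above about 55%, and viability with drug at most 40%, in both replicates (limit read from the data, passing the limit was not always enough); inconclusive = both conditions met in only one replicate; inactive = neither replicate meets both conditions.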

How the values were obtained:
[1] = Her2 expression decrease, cell viability multiplex – SKBR3 breast tumor cells, AlphaScreen, ATP viability, primary screen (AID 461;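 active = Her2 level under about 52% in both replicate screens, with viability over 70% of control, limit read from the data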;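 for Her2 level: lower value means less Her2 protein in the cells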;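 for viability: percent of carrier control wells set as 100% viability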); conditions: SKBR3 Her2 protein level, 18-24 h, measured here: SKBR3 viability, ATP luminescence, at 10 µM
[2] = biological target: Receptor tyrosine-protein kinase erbB-2 (Homo sapiens) (UniProt P04626); experiment: as above; conditions: 18-24 h, at 10 µM, stronger effect = lower value
Sequence of Receptor tyrosine-protein kinase erbB-2 (Homo sapiens) (P04626 whole entry, looked up): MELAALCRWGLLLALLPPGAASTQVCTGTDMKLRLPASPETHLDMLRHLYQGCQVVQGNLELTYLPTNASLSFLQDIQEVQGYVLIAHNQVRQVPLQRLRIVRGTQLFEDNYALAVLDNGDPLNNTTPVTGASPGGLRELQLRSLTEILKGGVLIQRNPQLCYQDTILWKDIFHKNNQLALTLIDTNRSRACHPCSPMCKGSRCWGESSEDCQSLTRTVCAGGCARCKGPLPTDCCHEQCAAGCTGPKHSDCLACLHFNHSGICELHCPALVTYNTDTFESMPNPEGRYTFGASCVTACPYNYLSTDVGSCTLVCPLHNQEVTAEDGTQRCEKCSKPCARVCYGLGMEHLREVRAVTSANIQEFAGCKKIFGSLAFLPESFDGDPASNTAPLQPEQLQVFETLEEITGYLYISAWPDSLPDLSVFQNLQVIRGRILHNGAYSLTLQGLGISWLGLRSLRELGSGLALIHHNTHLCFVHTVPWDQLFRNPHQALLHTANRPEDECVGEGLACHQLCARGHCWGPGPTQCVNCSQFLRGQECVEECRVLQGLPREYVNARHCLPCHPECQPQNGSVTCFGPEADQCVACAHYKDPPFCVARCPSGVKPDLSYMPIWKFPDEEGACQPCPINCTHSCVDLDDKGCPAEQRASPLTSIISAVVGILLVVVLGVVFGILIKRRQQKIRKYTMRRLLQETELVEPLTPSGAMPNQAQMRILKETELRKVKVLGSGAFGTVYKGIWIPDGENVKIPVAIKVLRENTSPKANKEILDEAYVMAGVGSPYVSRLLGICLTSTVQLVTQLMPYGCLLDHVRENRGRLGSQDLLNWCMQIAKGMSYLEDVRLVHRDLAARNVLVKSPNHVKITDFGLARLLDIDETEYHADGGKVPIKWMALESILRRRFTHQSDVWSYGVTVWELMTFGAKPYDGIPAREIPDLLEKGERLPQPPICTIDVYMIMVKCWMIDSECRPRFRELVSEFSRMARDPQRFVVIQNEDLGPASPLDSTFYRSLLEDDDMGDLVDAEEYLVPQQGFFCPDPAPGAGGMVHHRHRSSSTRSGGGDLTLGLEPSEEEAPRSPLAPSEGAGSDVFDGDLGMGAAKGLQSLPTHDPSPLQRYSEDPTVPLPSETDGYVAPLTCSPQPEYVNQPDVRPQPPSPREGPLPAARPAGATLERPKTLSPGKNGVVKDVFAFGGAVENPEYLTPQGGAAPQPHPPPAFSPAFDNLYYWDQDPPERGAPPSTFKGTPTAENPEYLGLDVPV

[3] = reduced viability of SK-BR-3 breast cancer cells – cell-based, 24 h, human, pilot screen (AID 572;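 active = viability at or below 10% of carrier control in both of two separate runs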;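 note: compound exposure lasted between 18 and 24 h rather than exactly 24 h; 100% = carrier-treated control wells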); conditions: SK-BR-3 viability, CellTiter-Glo luminescence, at 10 µM, stronger effect = lower value
[4] = HUVEC growth inhibition – cell-based, human, primary screen (AID 575;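 active = viability at or below 30% in both replicate assays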;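 note: 100% = median of untreated cell wells with 0.1% DMSO on each plate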); conditions: HUVEC proliferation, CellTiter-Glo luminescence, 72 h; at 10 µM; stronger effect = lower value
[5] = H69AR cell proliferation blockers – human, duplicate replicates, primary screen (AID 580;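 active = viability at or under a set limit in both replicates, limit being median viability minus 3 SD, cut at about 48% in these data, passing the limit was not always enough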;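 note: 100% = mean luminescence of untreated wells and 0% = no signal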); conditions: H69AR lung tumor cells viability, ATP luminescence, 72 h; at 10 µM; stronger effect = lower value
[6] = MRP1 drug-resistance reversers in H69AR cells – cell-based, doxorubicin co-treatment, pilot screen (AID 601); conditions: CellTiter-Glo, 72 h, at 10 µM; for differential viability (reversal): stronger effect = higher value
[7] = yeast transport mutant growth inhibition pilot in 384-well plates, post-Golgi transport modulator project (AID 636; in the data active = inhibition above about 31%); conditions: absorbance 615 nm, about 18 h, stronger effect = higher value
[8] = growth suppression of yeast trafficking mutant, preliminary HTS, modulators of trafficking downstream of Golgi apparatus project, 1536-format plate, OD 615 nm (AID 637; in the data active = inhibition above about 30%); conditions: yeast transport mutant growth, absorbance 615 nm, 18 h; stronger effect = higher value
[9] = S. cerevisiae growth inhibition in permissive medium (OD615), pilot counter-assay for S. cerevisiae lifespan shortening project, permissive growth control (AID 705;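 active = growth inhibition above 25% in both replicates, a cutoff set 3 SD above the mean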); conditions: OD615, 24 h, at 10 µM, stronger effect = higher value
[10] = S. cerevisiae growth inhibition in restrictive medium, OD615, pilot screen, restrictive growth control, yeast lifespan reduction project (AID 706;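 active = growth inhibition above a set limit, 3 SD over mean compound inhibition, in both replicates, cut at about 43% in these data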;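 note: modified DeaD lifespan yeast strain shifted to restrictive glucose medium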); conditions: OD615, 48 h, at 10 µM, stronger effect = higher value
[11] = doxorubicin toxicity protection in MRP-1 cells – H69AR cells, CellTiter-Glo, duplicate, MRP-1 activator project, pilot screen (AID 807;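 active = viability increase at or above a cutoff of the median across tested compounds plus 3 SD, cut at about 8.5% in these data, passing the limit was not always enough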;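 note: compound pretreatment 18-22 h then 72 h combined with doxorubicin; 0% = doxorubicin alone and 100% = vehicle without doxorubicin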); conditions: H69AR viability with doxorubicin, CellTiter-Glo luminescence; at 10 µM; stronger effect = higher value
[12] = viability of HCT116 without oncogenic beta-catenin – human colon tumor cells, pilot screen (AID 823;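 active = cell viability at or below a set limit in both duplicate runs, the limit being the all-compound median minus 4 SD, cut at about 23% in these data, passing the limit was not always enough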;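 note: 0% = wells killed by 20 µM Hyamine and 100% = untreated DMSO cell wells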); conditions: HCT116 beta-catenin knockout viability, CellTiter-Glo, 60 h; at 10 µM; stronger effect = lower value
[13] = viability of PTEN-null HCT116 cells – cell-based, HCT116 clonal line, CellTiter-Glo, pilot screen (AID 824;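 active = viability at or below 27.92% in each of two runs, the all-compound median minus 4 SD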;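 note: 0% = 20 µM Hyamine control and 100% = vehicle cell control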); conditions: HCT116 PTEN-deleted viability, 60 h, at 10 µM, stronger effect = lower value
[14] = RAM pathway blockade in budding yeast – dse1pr::URA3 reporter, 5-FOA selection, pilot screen (AID 869;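 active = inhibition over a set limit, the all-compound mean plus 3 SD, in both replicate runs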;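 note: 0% = DMSO wells with no growth and 100% = 10 µM 1-NA-PP1 with full growth; RAM network block rescues cells from 5-FOA so hits raise OD615 growth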); conditions: S. cerevisiae dse1pr::URA3 5-FOA growth, OD615, 2 d; at 10 µM; stronger effect = higher value; strain carries analog-sensitive mutant Cbk1 kinase
[15] = RAM signaling pathway blockade in yeast – S. cerevisiae, Pdr1DBD-CYC8 efflux-inhibited sensitized strain, primary screen (AID 1298;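 active = RAM network inhibition above 8.4% in each of two replicates, 3 SD over the compound average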;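 note: 0% = DMSO untreated cells without growth and 100% = 10 µM 1-NA-PP1 full growth; higher means more yeast growth rescued from 5-FOA killing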); conditions: S. cerevisiae cbk1-as DSE1-URA3 strain, 5-FOA growth OD615, 2 d; at 50 µM; stronger effect = higher value
[16] = H69AR cells + 2 uM doxorubicin, measured here: viability with 2 uM doxorubicin, stronger effect = lower value
[17] = H69AR cells, compound alone cytotoxicity

Structure (SMILES)	viability [1]	Her2 level [2]	viability [3]	viability [4]	viability [5]	differential viability (reversal) ([6]; H69AR cells + 2 uM doxorubicin)	viability [6, 16]	viability [6, 17]	inhibition [7]	inhibition [8]	growth inhibition [9]	growth inhibition [10]	viability increase [11]	viability [12]	viability [13]	inhibition [14]	RAM network inhibition [15]
Cc1ccc(C(C)C)c(OCCCN2CC(C)OC(C)C2)c1 (stereo not drawn)	98.5%	85% (inactive)	98.5% (inactive)	101% (inactive)	89.4% (inactive)	-9.6% (inactive)	99%	89.4%	75.4% (active)	27.7% (inactive)	-7.86% (inactive)	-13.4% (inactive)	-2.59% (inactive)	78.5% (inactive)	89.3% (inactive)	0.705% (inactive)	1.47% (inactive)
O=C(CCn1c(=O)oc2ccccc21)NCc1ccco1	106%	115% (inactive)	106% (inactive)	89.9% (inactive)	91% (inactive)	10% (inactive)	81%	91%	-3.47% (inactive)	-5.17% (inactive)	-2.37% (inactive)	-2.52% (inactive)	-1.66% (inactive)	102% (inactive)	99.4% (inactive)	2.08% (inactive)	2.93% (inactive)
O=C(Nc1nnc(-c2ccc(Cl)cc2)o1)C1CCCCC1	87.5%	99% (inactive)	87.5% (inactive)	67% (inactive)	69.2% (inactive)	-17.3% (inactive)	86.5%	69.2%	-7.2% (inactive)	-2.33% (inactive)	4.85% (inactive)	8.62% (inactive)	-1.38% (inactive)	54.2% (inactive)	58.2% (inactive)	1.51% (inactive)	1.36% (inactive)
CC(=O)Nc1cccc(NC(=O)CSc2nn3c(=O)c(C)nnc3s2)c1	100%	91% (inactive)	100% (inactive)	76.8% (inactive)	90.8% (inactive)	15.5% (inactive)	75.3%	90.8%	-5.73% (inactive)	-4.33% (inactive)	-3.39% (inactive)	-16% (inactive)	0.35% (inactive)	110% (inactive)	103% (inactive)	1.29% (inactive)	4.27% (inactive)
Cn1cnc2cc(NC(=O)c3ccc(Cl)cc3)ccc21	91.5%	90.5% (inactive)	91.5% (inactive)	88.1% (inactive)	93% (inactive)	-2.15% (inactive)	95.2%	93%	-4% (inactive)	-3.33% (inactive)	0.595% (inactive)	7.51% (inactive)	0.08% (inactive)	94.5% (inactive)	96.5% (inactive)	0.75% (inactive)	-1.41% (inactive)
Cc1ccc2c(c1)-c1c(cnn1CC(=O)NC(C)CCc1ccco1)CO2 (stereo not drawn)	85.5%	87% (inactive)	85.5% (inactive)	91.5% (inactive)	85.9% (inactive)	-5.22% (inactive)	91.1%	85.9%	-4.36% (inactive)	0.83% (inactive)	-10.4% (inactive)	-5.76% (inactive)	-3.78% (inactive)	88.8% (inactive)	87% (inactive)	2.04% (inactive)	7.88% (inactive)
CCn1cc(C(=O)NCC2CCCO2)c(=O)c2cc(S(=O)(=O)N(C)C3CCCCC3)ccc21 (stereo not drawn)	83.5%	93.5% (inactive)	83.5% (inactive)	69.5% (inactive)	68.5% (inactive)	-11.5% (inactive)	80%	68.5%	-1.41% (inactive)	1.5% (inactive)	-2.38% (inactive)	-2.37% (inactive)	-5.22% (inactive)	88.9% (inactive)	87% (inactive)	4.23% (inactive)	-0.83% (inactive)
CC(=O)c1cc2c(cc1NC(=O)CN1CCN(C(=O)c3ccco3)CC1)OCO2	90%	120% (inactive)	90% (inactive)	92.5% (inactive)	86.3% (inactive)	-3.21% (inactive)	89.5%	86.3%	-5.47% (inactive)	-3.5% (inactive)	0.565% (inactive)	-17.1% (inactive)	-3.21% (inactive)	98.2% (inactive)	97% (inactive)	2.79% (inactive)	0.37% (inactive)
COC(=O)Cc1cc(=O)[nH]c(Nc2nc3ccccc3o2)n1	104%	99.5% (inactive)	104% (inactive)	74.6% (inactive)	78.3% (inactive)	8.41% (inactive)	69.8%	78.3%	-1.03% (inactive)	-3.33% (inactive)	3.62% (inactive)	1.2% (inactive)	-2.4% (inactive)	102% (inactive)	97.9% (inactive)	1.03% (inactive)	5.31% (inactive)
